The values below come from PubChem BioAssay (EPA / NIEHS).

Read-out in assay [1]: UDP glucuronosyltransferase (UGT1A6), UGT1A6 (gene 54578)
As to the kind of experiment: LTEA_HepaRG_UGT1A6: Life Technologies and Expression Analysis (LTEA) Assay for UDP glucuronosyltransferase (UGT1A6) using HepaRG (AID 2283539; active = hit-call score of the fitted dose curve at least 0.9, where 1 is the maximum; inactive = score below 0.9). As to conditions: mRNA level, 48 h; actives raise or lower the signal. The method in brief:
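Differentiated HepaRG cells, ~100,000/well, were exposed for 48 h in serum-free induction medium with 0.5% DMSO to 8-point half-log series topping at 100 uM, in duplicate. mRNA measured by Fluidigm TaqMan qRT-PCR, normalized to ACTB, GAPDH and POLR2A.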

Read-out in assay [2]: X-box binding protein 1 (XBP1), XBP1 (gene 7494)
As to the kind of experiment: LTEA_HepaRG_XBP1: Life Technologies and Expression Analysis (LTEA) Assay for X-box binding protein 1 (XBP1) using HepaRG (AID 2283540; active = hit-call score of the fitted dose curve at least 0.9, where 1 is the maximum; inactive = score below 0.9). As to conditions: mRNA level, 48 h; actives raise or lower the signal. The method in brief:
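Differentiated human HepaRG cells in serum-free induction medium exposed 48 h in duplicate to eight half-log concentrations up to 100 uM in 0.5% DMSO. XBP1 mRNA measured by Fluidigm TaqMan qRT-PCR, normalized to ACTB, GAPDH, POLR2A; bidirectional fitting against DMSO.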

Assay [3] is described as follows: LTEA_HepaRG_LDH_cytotoxicity: Cytotoxicity Assessment in the Life Technologies and Expression Analysis (LTEA) Assay (AID 2283563). The method in brief: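 Differentiated HepaRG cells in serum-free induction medium, exposed 48 h in duplicate to 8 half-log concentrations up to 100 uM in 0.5% DMSO. Cytotoxicity from LDH measured in spent medium, fit relative to DMSO.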

Assay [4] can be described thus: TOX21_p53_BLA_p2_viability: Viability Assessment in the Tox21 HCT-116 p53 Agonism Beta-lactamase Assay, Phase 2 (AID 2283591).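 Also: compound exposure lasted 16 h at 37 °C; actives lower the ATP signal meaning cytotoxicity.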 The method in brief:
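Cytotoxicity readout: CellTiter-Glo ATP luminescence, 30 min at room temperature, after the beta-lactamase read. Cells were HCT116 exposed 16 h at 37C to compounds pin-transferred at 217-fold dilution from DMSO stocks.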

Assay [5] has as its target Cellular tumor antigen p53 (Homo sapiens) (UniProt P04637). As to the kind of experiment: TOX21_p53_BLA_p2_ratio: Tox21 HCT-116 p53 Agonism Beta-lactamase Assay, Ratio, Phase 2 (AID 2283592). The method in brief:
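HCT-116 cells with p53-responsive beta-lactamase reporter, 4000 cells/well, preincubated 5 h, then compound in DMSO (217-fold dilution) for 16 h at 37C. CCF4-AM substrate 2 h at room temperature; 460/530 nm emission ratio fitted upward versus DMSO.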

Assay [6] is described as follows: TOX21_p53_BLA_p3_viability: Viability Assessment in the Tox21 HCT-116 p53 Agonism Beta-lactamase Assay, Phase 3 (AID 2283593).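 Also: cells exposed to compound for 16 h before reading.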 In short, it runs like this: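 Cellular ATP was quantified by CellTiter-Glo luminescence, read after 30 min at room temperature. Beforehand, HCT116 cells (4000/well) received compound 5 h post-seeding, 217-fold diluted from DMSO, then incubated 16 h at 37C.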

Assay [7] deals with Cellular tumor antigen p53 (Homo sapiens) (UniProt P04637). As to the kind of experiment: TOX21_p53_BLA_p3_ratio: Tox21 HCT-116 p53 Agonism Beta-lactamase Assay, Ratio, Phase 3 (AID 2283596). The method in brief:
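HCT116 p53-bla cells (4000/well) given compound in DMSO (217-fold dilution) after 5 h, incubated 16 h at 37C. CCF4-AM substrate 2 h at room temperature; 460/530 nm emission ratio, gain fitted against DMSO.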

For assay [8] the target is unchanged. As to the kind of experiment: TOX21_p53_BLA_p5_ratio: Tox21 HCT-116 p53 Agonism Beta-lactamase Assay, Ratio, Phase 5 (AID 2283599). The method in brief:
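Beta-lactamase reporter ratio (blue 460 nm over green 530 nm, 405 nm excitation) after 2 h CCF4-AM loading, in HCT-116 cells exposed 16 h at 37 C to compounds pinned at 217-fold dilution. Increases relative to DMSO baseline scored.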

Assay [9] is described as follows: TOX21_p53_BLA_p5_viability: Viability Assessment in the Tox21 HCT-116 p53 Agonism Beta-lactamase Assay, Phase 5 (AID 2283600). In short, it runs like this: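 HCT-116 p53 beta-lactamase reporter cells, 4000/well, were exposed to compound (pin transfer, 217-fold dilution) for 16 hours at 37C. Cellular ATP was read by CellTiter-Glo luminescence after 30 min at room temperature.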

In assay [10] the target is Cellular tumor antigen p53 (Homo sapiens) (UniProt P04637). As to the kind of experiment: TOX21_p53_BLA_p4_ratio: Tox21 HCT-116 p53 Agonism Beta-lactamase Assay, Ratio, Phase 4 (AID 2283601). The method in brief: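 Signal is the blue/green (460nm/530nm) ratio of cleaved versus uncleaved CCF4-AM substrate, read after 2 h substrate loading. Cells were HCT116 carrying the p53-responsive beta-lactamase reporter, dosed 16 h at 37C, 5% CO2; CellTiter-Glo measured in parallel.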

Assay [11] is described as follows: Tanguay_ZF_120hpf_MORT_legacy: (Legacy) Oregon State University Tanguay Lab 120 Hour Post-fertilization zebrafish Assay for Mortality (AID 2283633). In short, it runs like this: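 Dechorionated Tropical 5D wild-type zebrafish embryos, one per well from 6 hpf, static exposure in 0.64% DMSO at 28C until 120 hpf. Mortality scored as binary by brightfield microscopy at 24 and 120 hpf.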

The nature of assay [12]: Tanguay_ZF_120hpf_YSE_legacy: (Legacy) Oregon State University Tanguay Lab 120 Hour Post-fertilization zebrafish Assay for Yolk Sac Edema (AID 2283634).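 As to AC50: actives raise the incidence of yolk sac edema above the DMSO baseline.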 The method in brief: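 Dechorionated Tropical 5D wild-type zebrafish embryos were exposed statically, one per well, from 6 to 120 hpf at 28C in 0.64% DMSO. Yolk sac edema was scored present/absent by brightfield at 120 hpf, and dead embryos were excluded.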

Assay [13] can be described thus: Tanguay_ZF_120hpf_AXIS_legacy: (Legacy) Oregon State University Tanguay Lab 120 Hour Post-fertilization zebrafish Assay for Body Axis Malformation (AID 2283635).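 As to AC50: potency for an increased fraction of larvae scored with body axis malformation.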 The method in brief: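 Dechorionated wild-type Tropical 5D zebrafish embryos, one per well, statically exposed from 6 hpf to 120 hpf at 28C in 0.64% DMSO final. Body axis malformation scored present/absent by brightfield microscopy at 120 hpf; dead embryos excluded.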

Assay [14] can be described thus: Tanguay_ZF_120hpf_EYE_legacy: (Legacy) Oregon State University Tanguay Lab 120 Hour Post-fertilization zebrafish Assay for Eye Malformation (AID 2283636). In short, it runs like this:
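Read-out is binary presence or absence of eye malformation, scored by brightfield microscopy at 120 hpf. Single larvae were exposed from 6 hpf in embryo medium containing 0.64% DMSO, with DMSO as baseline.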

Assay [15] can be described thus: Tanguay_ZF_120hpf_SNOU_legacy: (Legacy) Oregon State University Tanguay Lab 120 Hour Post-fertilization zebrafish Assay for Snout Malformation (AID 2283637). The method in brief:
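Snout malformation read as a yes/no call on brightfield images of 120 hpf larvae (Tropical 5D strain). Static exposure began at 6 hpf on dechorionated embryos in 0.64% DMSO, with gain of signal analysed versus DMSO controls.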

Assay [16] in a line: Tanguay_ZF_120hpf_JAW_legacy: (Legacy) Oregon State University Tanguay Lab 120 Hour Post-fertilization zebrafish Assay for Jaw Malformation (AID 2283638).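 As to AC50: active means more embryos with jaw malformation than DMSO controls.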 The method in brief:
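Dechorionated Tropical 5D wild-type zebrafish embryos, one per well, exposed statically from 6 hpf to 120 hpf at 28C in 0.64% DMSO. Jaw malformation was scored by brightfield microscopy as present or absent. It was not scored in dead embryos.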

A short description of assay [17]: Tanguay_ZF_120hpf_OTIC_legacy: (Legacy) Oregon State University Tanguay Lab 120 Hour Post-fertilization zebrafish Assay for Otic Vesicle Malformation (AID 2283639). The method in brief:
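Otic vesicle malformation is read as a yes/no morphology call at 120 hpf. Exposure is static at 28C with 0.64% (vol/vol) DMSO; embryos that die are excluded from non-mortality endpoints.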

Assay [18] is described as follows: Tanguay_ZF_120hpf_PE_legacy: (Legacy) Oregon State University Tanguay Lab 120 Hour Post-fertilization zebrafish Assay for Pericardial Edema (AID 2283640). The method in brief:
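Tropical 5D wild-type zebrafish embryos were statically exposed until 120 hpf at 28C, with 0.64% DMSO final. Pericardial edema was scored by brightfield as present or absent; endpoints were not scored in dead embryos.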

Assay [19] is described as follows: ATG_XTT_Cytotoxicity: Cytotoxicity Assessment in the Attagene TRANS-FACTORIAL HepG2 Assay (AID 2283584). In short, it runs like this: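 HepG2 cells transiently transfected with GAL4-UAS multiple reporter units, dosed 24 h; cytotoxicity read by XTT as loss of signal versus DMSO baseline.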
A short description of assay [20]: TOX21_p53_BLA_p4_viability: Viability Assessment in the Tox21 HCT-116 p53 Agonism Beta-lactamase Assay, Phase 4 (AID 2283597).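 Also: hits lower the luminescence signal meaning cytotoxicity.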 In short, it runs like this: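 HCT-116 p53-bla cells, 4000/well, dosed after 5 h attachment and incubated 16 h at 37 °C, 5% CO2. Viability from CellTiter-Glo ATP luminescence after 30 min at room temperature, taken after the beta-lactamase read; loss of signal indicates cytotoxicity.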

Where “and” joins values, the source holds several entries; their conditions need not be identical. Identical values can stand only once. Records with an inconclusive call do not appear. Some structures have more than one record in an assay (separate samples or runs), and their calls can disagree. Calls of active or inactive are those of the source. The calls were made as follows, unless noted: active = hit-call score of the fitted dose curve at least 0.9, where 1 is the maximum; inconclusive = response in the unintended direction; inactive = score below 0.9.

Sequence of Cellular tumor antigen p53 (Homo sapiens) (P04637 whole entry, looked up): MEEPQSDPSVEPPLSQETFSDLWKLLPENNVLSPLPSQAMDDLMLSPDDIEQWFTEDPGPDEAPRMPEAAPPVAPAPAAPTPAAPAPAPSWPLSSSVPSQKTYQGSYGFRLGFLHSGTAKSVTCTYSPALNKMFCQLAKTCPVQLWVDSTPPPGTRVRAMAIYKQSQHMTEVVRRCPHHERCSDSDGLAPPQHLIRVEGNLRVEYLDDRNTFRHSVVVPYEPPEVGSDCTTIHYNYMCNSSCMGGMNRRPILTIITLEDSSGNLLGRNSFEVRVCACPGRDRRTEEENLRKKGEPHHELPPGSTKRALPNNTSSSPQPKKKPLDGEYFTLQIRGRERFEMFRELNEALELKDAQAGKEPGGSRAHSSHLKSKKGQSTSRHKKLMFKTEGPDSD

On to `C=CCc1ccc(O)c(OC)c1`, for which the outcome in [1], in [2], in [3], in assay [4], in assay [5] and in [6] was inactive. In addition, the result in assay [7], in assay [8], in [9], in [10], in assay [11] and in assay [12] was inactive. Further, the outcome in [13], in assay [14], in assay [15], in [16], in [17] and in assay [18] was inactive.

Consider `C[Si]1(C)O[Si](C)(C)O[Si](C)(C)O[Si](C)(C)O1`, for which the compound was called inactive in [1], in [2], in assay [3], in [4], in [5] and in assay [6]. For the same compound, the outcome in assay [8], in [10], in assay [11], in assay [12], in [13] and in assay [14] was inactive. In addition, the compound was classed as inactive in [15], in [16], in assay [17] and in [18].

Turning to `Cc1nc(C)nc(N2C[C@@H](C)N(c3ccnc([C@@H](C)O)n3)[C@@H](C)C2)n1`, the outcome in assay [1], in assay [2], in assay [3], in assay [4], in assay [5] and in assay [6] was inactive. For the same compound, the result in assay [9], in assay [11], in [12], in assay [13], in assay [14] and in [15] was inactive. Further, the call in assay [16], in assay [17] and in assay [18] was inactive.

As to `COc1cc(/C=C/C(=O)CC(=O)/C=C/c2ccc(O)c(OC)c2)ccc1O`, the compound was called inactive in [19], in assay [4], in assay [6] and in assay [20]. For the same compound, the AC50 in assay [4] is 82.2 µM (active) and 34.1 µM (active); in [5] it was 2.06 µM (active) and 36 µM (active) and 6.79 µM (active); in assay [6], 57.5 µM (active) and 19.8 µM (active); in assay [7], 13.6 µM (active) and 35.3 µM (active) and 6.9 µM (active); in assay [20], 88.4 µM (active) and 23 µM (active); in assay [8] it was 14 µM (active) and 39.4 µM (active) and 7.67 µM (active). The AC50 is 80.7 µM (active) and 22.5 µM (active) in assay [9]; 14 µM (active) and 36.5 µM (active) and 7.12 µM (active) in assay [10].

Regarding `CCCCOC(=O)CCCCCCCCC(=O)OCCCC`, the compound was called inactive in assay [1], in assay [2], in [3], in assay [5], in assay [6] and in assay [20]. The outcome in [10], in assay [11], in assay [12], in assay [14], in assay [16] and in assay [17] was inactive. Further, in [18], the result was inactive.

Consider `Cc1cc(NC(=O)C(=O)O)cc(C)c1Oc1ccc(O)c2c1CCC2`, for which the outcome in assay [1], in [2], in [3], in assay [5], in [7] and in assay [8] was inactive. For the same compound, the result in [10], in [11], in assay [14], in [17] and in assay [18] was inactive. In addition, the AC50 in assay [12] was 0.0678 µM (active); in assay [13], 0.526 µM (active); in assay [16] it was 0.0689 µM (active).

As to `CCCCCCCCCCCCCCCC`, the compound was classed as inactive in [1], in assay [2], in assay [3], in [4], in assay [5] and in [6]. Besides, the result in [7], in assay [11], in assay [12], in [13], in assay [14] and in assay [15] was inactive. Besides, the compound was classed as inactive in [16], in [17] and in assay [18].

A word on the AC50: it is the midpoint of the concentration-response curve, whichever way the signal moves.
